Data from PubChem BioAssay AID504329 (Southern Research Specialized Biocontainment Screening …, 2011).
Hit rate of the full screen: of about 340,000 compounds, about 1,000 (0.29%) were called active. Not all results are given here. Entries with a potency or affinity are not part of this list. Values without a mark were called inactive. No stated cut-off is given here; in the data, inconclusive means inhibition above about 27% without an active follow-up result; inactive means below that.

Assay: NS1A inhibition, H1N1 influenza, cell based functional assay (AID 504329)
Conditions: percent inhibition, at 12.5 µM, stronger effect = higher value
With `Fc1ccccc1NC(=S)N1CCOCC1` the inhibition was 16.1%.
For `COC(=O)c1sc(S(=O)(=O)Nc2ccc(C)cc2)c(C(=O)OC)c1C`, the inhibition was 12.7%.
`CCN(/C(N)=N/c1nc(C)cc(C)n1)c1ccccc1` gave an inhibition of -6.77%.
In the case of `CC12CCC(C(=O)N(CSC(=S)N/N=C\c3ccccc3)C1=O)C2(C)C` (configuration not stated), the inhibition is reported as 6.84%.
`CC12CCC(C(=O)N(CSC(=S)N/N=C\c3ccccc3Cl)C1=O)C2(C)C` (configuration not stated) gave an inhibition of -1.31%.
`CCC(C(=O)NC1CCCC1)n1c(SCc2cccc(C)c2)nc2ccncc21` (configuration not stated) showed an inhibition of -51.9%.
With `O=[N+]([O-])c1c(NCCCO)cc(N2CCCCCC2)c2nonc12` the inhibition was 21.6%.
In the case of `COc1ccc(-c2nc(C#N)c(N3CC(C)OC(C)C3)o2)cc1OC` (configuration not stated), the inhibition is reported as 2.35%.
`COc1ccc(NS(=O)(=O)c2ccc(C(=O)N3CCN(c4ccc(F)cc4)CC3)cc2)cc1` showed an inhibition of 1.18%.
Compound `CC(CC(F)(F)F)N1CCC(n2nccc2NC(=O)CCCc2ccccc2)CC1` (configuration not stated) has an inhibition of -11%.
For `Cc1ccccc1/C=N/Nc1ccc(Cl)nn1`, the inhibition was 3.61%.
`Fc1ccccc1/C=N/Nc1ccc(Cl)nn1` gave an inhibition of -6.11%.
`Oc1ccc(/C=N/Nc2ccc(Cl)nn2)cc1O` gave an inhibition of 4.82%.
For `Oc1c(Br)cc(Br)cc1/C=N/Nc1ccc(Cl)nn1`, the inhibition was 4.26%.
`CCCCC(=O)Nc1cccc(C(=O)N/N=C/c2ccc(OC)cc2OC)c1` showed an inhibition of 1.12%.
Work on `CC(C)OC(=O)c1cn(-c2ccccc2)nc1-c1ccc2c(c1)OCCO2` yielded an inhibition of -6.27%.
Compound `CCN(C[C@H]1N[C@@](C)(C(=O)OC)[C@H]2C(=O)N(Cc3ccccc3)C(=O)[C@@H]12)C(=O)c1ccc(F)cc1` has an inhibition of -26.8%.
`O=C(CN1CCN(C(C(=O)Nc2ccc(Cl)cc2C(F)(F)F)c2ccccc2)CC1)NC1CC1` (configuration not stated) gave an inhibition of 3.63%.
Compound `CC(=O)c1ccc(NC(=O)C(C)Nc2ccc(Cl)cc2)cc1` (configuration not stated) has an inhibition of -4.25%.
With `COC(=O)C(=CC(=CN(C)C)C=C(C(=O)OC)C(=O)OC)C(=O)OC` the inhibition was -13.2%.
In the case of `CC(C)Cn1c(NCCO)nc2ccccc21`, the inhibition is reported as -6.72%.
`O=C(COC(=O)c1ccccn1)Nc1cccc2ccccc12` gave an inhibition of -2.54%.
Work on `O=c1[nH]c(-c2ccccn2)cc2ccccc12` yielded an inhibition of -3.67%.
Compound `CN(C)CCCNCC(=O)Nc1ccccc1N1CCOCC1` has an inhibition of 5.38%.
Work on `O=C(COc1ccc2ccccc2c1)N1CCN(C(=O)c2ccco2)CC1` yielded an inhibition of -12.2%.
Work on `CN(C)S(=O)(=O)c1cccc2c1C(=O)c1ccccc1C2=O` yielded an inhibition of 4.55%.
Compound `CNc1c(C(=O)O)ccc2c1C(=O)c1ccccc1C2=O` has an inhibition of 13.4%.
For `O=C1c2ccccc2C(=O)c2c1cccc2N(CCO)CCO`, the inhibition was 4.16%.
`CCN(CC)CC(=O)Nc1cccc2c1C(=O)c1ccccc1C2=O` gave an inhibition of 11%.
With `CN(C=[N+](C)C)c1cccc2c1C(=O)c1ccccc1C2=O` the inhibition was 3.5%.
Work on `CC(=O)NC1=C(Nc2ccc(N(C)C)cc2)C(=O)c2ccccc2C1=O` yielded an inhibition of 12.5%.
In the case of `CC(C)C[C@H]1COCCS(=O)(=O)N1Cc1cccc(F)c1`, the inhibition is reported as -14.6%.
In the case of `Cc1ccc(NC(=O)CC2S/C(=N/c3nccs3)N(C)C2=O)c(C)c1` (configuration not stated), the inhibition is reported as 2.84%.
In the case of `CCCCNC(=O)NNC(=O)c1ccoc1C`, the inhibition is reported as 0.18%.
Work on `Cc1cc2oc(=O)cc(COC(=O)Cn3cnnn3)c2cc1C(C)C` yielded an inhibition of -1.41%.
In the case of `Cc1nc(SCC(=O)Nc2c(C)n(C)n(-c3ccccc3)c2=O)c2cnn(-c3ccccc3)c2n1`, the inhibition is reported as -4.59%.
Compound `CC(C)Nc1nc(NC(C)C)nc(N(C)N)n1` has an inhibition of 14.6%.
`CCNc1nc(NCC)nc(N(C)n2cnnc2)n1` gave an inhibition of -22%.
Work on `COc1ccccc1C(=O)NNS(=O)(=O)c1ccc(F)cc1` yielded an inhibition of -5.08%.
Work on `CCc1ccc(NS(=O)(=O)c2c(C(=O)N3CCOCC3)c(C)n(C)c2C)cc1` yielded an inhibition of 0.85%.
With `CCOC(=O)C(C)Oc1ccccc1C1NC(=O)NC(C)=C1C(=O)Nc1ccc(C)c(C)c1` (configuration not stated) the inhibition was -6.31%.
Compound `[O-][n+]1c2c(nn1-c1ccccc1)/C(=N/O)CCC2` has an inhibition of -6.08%.
In the case of `CCOC(=O)Cc1nnc(NC(=O)COc2ccc(F)cc2)s1`, the inhibition is reported as 6.17%.
For `O=C(Nc1nc(-c2ccco2)c(-c2ccco2)s1)c1c(F)cccc1Cl`, the inhibition was -14.8%.
With `CC1(C)OC(=O)C(=NNc2ccccc2[N+](=O)[O-])C(=O)O1` the inhibition was 3.07%.
With `CC1=CC(=NNS(=O)(=O)c2ccc([N+](=O)[O-])cc2)CC(C)(C)C1` the inhibition was 4.39%.
Work on `CC(=O)COc1cc(C)cc2oc(=O)c(C)c(C)c12` yielded an inhibition of 11.6%.
For `CCc1ccc2c(c1)C1(NN=C(c3cccc4ccccc34)S1)C(=O)N2` (configuration not stated), the inhibition was 11.6%.
`CCc1ccc2c(c1)C1(NN=C(c3ccc(C)cc3)S1)C(=O)N2` (configuration not stated) gave an inhibition of 22.9%.
In the case of `CCOc1ccccc1Nc1cc(C)nc2ccc(C)cc12`, the inhibition is reported as 6.09%.
In the case of `Cc1ccc(N2CC(NS(=O)(=O)c3cc(F)ccc3F)CC2=O)cc1C` (configuration not stated), the inhibition is reported as 9.69%.
For `O=S(=O)(NCc1ccccc1)c1ccc2ccccc2c1`, the inhibition was -9.3%.
`CCCS(=O)(=O)NCc1ccc2c(c1)cc(C)n2C` gave an inhibition of 7.25%.
`Cc1cc(C)c(S(=O)(=O)NCc2ccc3c(c2)cc(C)n3C)c(C)c1` showed an inhibition of 21.8%.
In the case of `Cc1nc(CNS(=O)(=O)c2ccc(Oc3ccccc3)cc2)cs1`, the inhibition is reported as -11.2%.
For `Cc1ccc(S(=O)(=O)NCc2csc(C)n2)cc1`, the inhibition was -0.87%.
With `CCS(=O)(=O)NCc1ccc2c(c1)cc(C)n2C` the inhibition was 10.3%.
In the case of `CC(=O)Nc1ccc(S(=O)(=O)NCc2ccc3c(c2)cc(C)n3C)cc1`, the inhibition is reported as 19.1%.
Compound `Cc1cc2cc(CNS(=O)(=O)c3ccccc3)ccc2n1C` has an inhibition of 17%.
`COc1ccccc1C(=O)NCC(=O)OCC(=O)c1ccc2c(c1)-c1ccccc1C2` showed an inhibition of 2.5%.
Work on `CSc1ccccc1OCc1cc(C(=O)N2CCN(c3ncccn3)CC2)no1` yielded an inhibition of -3.62%.
`O=C(c1ccccc1F)N1CCCc2ccccc21` showed an inhibition of -3.09%.
